{"source": "ChEMBL document CHEMBL3988442", "about": "“University of Dundee, Small-Polar-MMV Screening Library” (2021)", "note": "Out of some 48,000 compounds screened, about 13,000 (27%) showed an effect of 50% or more. The list shows a part of the results.", "data": [{"test_system": "Wolbachia pipientis", "assay": "Anti-Wolbachia Cell-Based Screen", "assay_type": "functional", "parameters": "scale not given: in the data most compounds retested in dose-response had high values", "settings": "5 µM", "units": {"Percent Effect": "%"}, "values": [{"smiles": "CCc1nnc(CNC(=O)CCN2CCN(c3cccc(C)c3)CC2)s1", "Percent Effect": 7.202}, {"smiles": "N#Cc1cnn(C(=O)CCCOc2ccccc2Cl)c1N", "Percent Effect": 5.085}, {"smiles": "Cc1ccoc1C(=O)N1CCC(n2cc(CO)nn2)CC1", "Percent Effect": -7.426}, {"smiles": "CN(Cc1cn2c(n1)CN(Cc1nccs1)CC2)Cc1ccco1.O=C(O)C(F)(F)F.O=C(O)C(F)(F)F", "Percent Effect": -16.64}, {"smiles": "CCCS(=O)(=O)CC(=O)N1CCCC1c1noc(C2CC2)n1", "note": "(stereo not drawn)", "Percent Effect": -6.337}, {"smiles": "CCc1ncc(C(=O)NC(C)(C)CC)s1", "Percent Effect": -4.681}, {"smiles": "CN(C)CC1CN(CC(=O)N2CCc3ccccc32)CCO1", "note": "(stereo not drawn)", "Percent Effect": -2.513}, {"smiles": "CC(C)OC(=O)[C@@H]1CCN(C(=O)c2ccccn2)[C@@H]1c1ccc(F)cc1", "Percent Effect": 116.9}, {"smiles": "CNC(=O)C1CCCN(c2nc3c(-c4ccccc4)csc3c(=O)[nH]2)C1", "note": "(stereo not drawn)", "Percent Effect": 3.58}, {"smiles": "COc1cc(C2CC(=O)Oc3cc(C)[nH]c(=O)c32)ccc1OC(F)F", "note": "(stereo not drawn)", "Percent Effect": 2.33}, {"smiles": "Cc1cc(CNc2ccc(CC(=O)N(C)c3ccccc3)cc2)no1", "Percent Effect": -7.262}, {"smiles": "CC(=O)N1C[C@H](c2cc(O)nc(C)n2)[C@@H](c2ccccc2F)C1", "Percent Effect": 117}, {"smiles": "CS(=O)(=O)N1CCN(CC(O)COc2ccc(F)cc2)CC1", "note": "(stereo not drawn)", "Percent Effect": -6.942}, {"smiles": "CC(=O)N1CCO[C@@H]2CN(S(=O)(=O)c3ccccc3F)C[C@@H]2C1", "Percent Effect": -1.494}, {"smiles": "COc1ccc(-n2ccc(C(=O)NCCN3CCCCC3)n2)cc1", "Percent Effect": 102.6}, {"smiles": "CC(C)N1CCOCC2(CN(Cc3cccs3)CCO2)C1.O=C(O)C(F)(F)F.O=C(O)C(F)(F)F", "note": "(stereo not drawn)", "Percent Effect": 7.639}, {"smiles": "CCNc1ncc(C2CC(=O)Nc3c2cnn3Cc2ccncc2)cn1", "note": "(stereo not drawn)", "Percent Effect": 0.3044}, {"smiles": "CCCN1CCC(CNC(=O)C2(c3ccccc3)CCC2)C1", "note": "(stereo not drawn)", "Percent Effect": 94.67}, {"smiles": "Cc1ccc(-c2ncc(C(=O)N3CCN4CCCCC4C3)c(O)n2)cc1", "note": "(stereo not drawn)", "Percent Effect": 8.265}, {"smiles": "CO[C@H]1CN(C(C)C)C[C@@H]1NC(=O)c1cc(-c2ccccc2F)n[nH]1", "Percent Effect": -41.59}, {"smiles": "CN(C)C(=O)c1c[nH]nc1-c1ccc(CNC(=O)c2cnccn2)cc1", "Percent Effect": 109.4}, {"smiles": "Cn1cc(N2C(=O)CC[C@@H]3[C@H]2CCN3Cc2cccc(C#N)c2)cn1.O=C(O)C(F)(F)F.O=C(O)C(F)(F)F", "Percent Effect": 96.87}, {"smiles": "Cc1ccc(N2CCCC3(CCN(C(=O)NC4CCCC4)C3)C2)nn1", "note": "(stereo not drawn)", "Percent Effect": 1.477}, {"smiles": "COc1ccnc(NC(=O)c2ccsc2)c1", "Percent Effect": -4.666}, {"smiles": "CCCN1CCCC2(CCN(S(=O)(=O)c3cc(C)nn3CC)C2)C1=O", "note": "(stereo not drawn)", "Percent Effect": -15.13}, {"smiles": "Cc1nnc2n1CCN(C(=O)CN1C(=O)CCCc3ccccc31)C2", "Percent Effect": -14.77}, {"smiles": "Cc1noc([C@H]2C[C@H]3CN(C(=O)C4CCOCC4)CC[C@@H]3O2)n1", "Percent Effect": -6.774}, {"smiles": "O=C(c1ccnnc1)N1CCO[C@H]2[C@@H](OCc3cccnc3)CC[C@@H]21", "Percent Effect": -4.529}, {"smiles": "CN(Cc1ccco1)C1CCC12CCN(C(=O)c1ccnnc1)CC2.O=C(O)C(F)(F)F", "note": "(stereo not drawn)", "Percent Effect": -20.01}, {"smiles": "Cc1cc(C)n(CCC(=O)OCC(=O)N2CCc3sccc3C2)n1", "Percent Effect": 1.296}, {"smiles": "CN(CC(=O)N1CCC(C(O)c2ccccc2)CC1)c1cnccn1", "note": "(stereo not drawn)", "Percent Effect": -4.983}, {"smiles": "Cc1n[nH]c(C)c1C1COCCN1C(=O)Cc1cccc(F)c1", "note": "(stereo not drawn)", "Percent Effect": -5.544}, {"smiles": "Cc1cccc(NC(=O)N2CCOCC(CN(C)C)C2)c1C", "note": "(stereo not drawn)", "Percent Effect": -12.45}, {"smiles": "NC(=O)NC1(C(=O)N2CCc3c(Cl)cccc3C2)CCCCC1", "Percent Effect": -13.57}, {"smiles": "O=C(CCO)N[C@H]1CN(CC2CCC2)C[C@@H]1c1ccccc1", "Percent Effect": 4.649}, {"smiles": "Cc1ccc2nc(C3CCCN(CC(C)C)C3)nc(O)c2c1", "note": "(stereo not drawn)", "Percent Effect": 109.3}, {"smiles": "O=C(c1csnn1)N1CCc2[nH]nc(COc3cccc(Cl)c3)c2C1", "Percent Effect": 7.373}, {"smiles": "O=C(O)C1CN(Cc2cnc(C3CCCCC3)nc2)CCO1", "note": "(stereo not drawn)", "Percent Effect": -13.64}, {"smiles": "CCc1ccsc1C(=O)N1CCCC(c2noc(C)n2)C1", "note": "(stereo not drawn)", "Percent Effect": -6.826}, {"smiles": "Cc1c[nH]nc1C1CCN(C(=O)CC2CCCC2)C1", "note": "(stereo not drawn)", "Percent Effect": 140.5}, {"smiles": "Fc1ccc(CN2CCC(c3nccnc3-n3ccnc3)CC2)cc1", "Percent Effect": -7.393}, {"smiles": "CCn1ccnc1CN1CCCN(C(=O)Cn2nc(C)cc2C)CC1", "Percent Effect": -3.678}, {"smiles": "CCn1ncnc1CN(C/C=C/c1ccccc1)CCOC", "Percent Effect": 8.107}, {"smiles": "Cc1nc(CN2CCCC(CCc3c(F)cccc3F)C2)c[nH]1", "note": "(stereo not drawn)", "Percent Effect": 27.92}, {"smiles": "COc1cccc(OCC(=O)NS(=O)(=O)c2ccc(C)s2)c1", "Percent Effect": 7.75}, {"smiles": "Cc1ccc(CN(C)C(=O)CN2CCc3ccccc3C2)o1", "Percent Effect": 87.7}, {"smiles": "CCn1cc(NC(=O)NCC(O)CN2CCc3ccccc3C2)cn1", "note": "(stereo not drawn)", "Percent Effect": 9.53}, {"smiles": "CC(=O)N1CCC(Cc2cccc(-c3ccnn3C)n2)CC1", "Percent Effect": 116.5}, {"smiles": "O=C(c1cccc2c1OCO2)N1CCCCC1Cn1cccn1", "note": "(stereo not drawn)", "Percent Effect": -4.366}, {"smiles": "Cc1cccc(C)c1OCCCN1CCC(n2cncn2)CC1", "Percent Effect": 115.1}, {"smiles": "Cc1noc(C)c1C(=O)NCc1ccc(N2CCOC(C)C2)nc1", "note": "(stereo not drawn)", "Percent Effect": 6.815}, {"smiles": "Cc1noc(-c2cnc(NCC3CCCO3)nc2-c2ccco2)c1C", "note": "(stereo not drawn)", "Percent Effect": 115.5}, {"smiles": "CC(C)c1nc2n(n1)CC(NCc1nc(-c3ccccn3)no1)CC2", "note": "(stereo not drawn)", "Percent Effect": 1.998}, {"smiles": "Cc1n[nH]c(C2CN(C(=O)c3cc(C4CC4)[nH]n3)CCO2)n1", "note": "(stereo not drawn)", "Percent Effect": 6.266}, {"smiles": "Cn1ccnc1CNc1nccc(-c2ncnn2C)n1", "Percent Effect": 23.33}, {"smiles": "COCc1nc(C(=O)NS(=O)(=O)c2ccc(C)s2)cs1", "Percent Effect": -3.012}, {"smiles": "Cc1cc(C(=O)Nc2ccc3c(c2)N(C)CCN(C)C3)on1", "Percent Effect": 108.1}, {"smiles": "COCCn1ccc(NC(=O)Nc2ccccn2)n1", "Percent Effect": 7.746}, {"smiles": "Cc1ccc(C)c(NC(=O)c2n[nH]c(-n3cnnc3)n2)c1", "Percent Effect": 8.614}, {"smiles": "O=S(=O)(N1CCOCC1)N1CCC(Oc2cnccn2)CC1", "Percent Effect": 115}, {"smiles": "Cc1ncsc1CCN(C)C(=O)c1c(O)cccc1O", "Percent Effect": -0.9599}, {"smiles": "O=C(NCC1CCCO1)c1csc(Cc2ccccc2)n1", "note": "(stereo not drawn)", "Percent Effect": -0.1841}, {"smiles": "COc1cc(C(=O)O)cc(I)c1OCC(=O)NCCc1ccccc1", "Percent Effect": 109.3}, {"smiles": "CN(C)C(C(=O)N1CCN(C(=O)c2ccc[nH]2)CC1)c1ccc(F)cc1", "note": "(stereo not drawn)", "Percent Effect": 1.074}, {"smiles": "Cc1cccc(CNC2CC(=O)N(CCc3cccc(Cl)c3)C2)n1", "note": "(stereo not drawn)", "Percent Effect": 115.9}, {"smiles": "COc1cccc(-n2cc(CN(C)C(=O)c3cnc(O)cn3)cn2)c1", "Percent Effect": -3.404}, {"smiles": "Cc1ccccc1CN1CCCN(S(=O)(=O)N(C)C2CCCCC2)CC1", "Percent Effect": -4.096}, {"smiles": "Cc1cnn(C2CN(Cc3nc(-c4ccco4)no3)C2)c1", "Percent Effect": -0.024}, {"smiles": "O=S(=O)(c1ccc(F)c(F)c1)n1cc(Cl)cn1", "Percent Effect": 96.85}, {"smiles": "O=C(NCc1ccncc1)N(Cc1ccc(F)cc1F)C1CC1", "Percent Effect": -2.267}, {"smiles": "CC(C)(C)OC(=O)N1CCN(c2ccc(F)cc2)CC1C(=O)O", "note": "(stereo not drawn)", "Percent Effect": 89.96}, {"smiles": "COc1ccc(C(C)C)cc1C1CC(=O)NCc2nc(N(C)C)sc21", "note": "(stereo not drawn)", "Percent Effect": -38.77}, {"smiles": "Cl.Cn1nc(C2CCN(C(=O)CCN3CCOCC3)CC2)c2cccnc21", "Percent Effect": 110.8}]}]}
